PubChem BioAssay AID624417 (National Center for Advancing Translational Sciences (NCATS), 2012)
Among all 410,000 compounds or so, about 6,400 (1.6%) were called active. Roughly 20% stayed inconclusive and do not appear here. Calls come from the whole dose curve; as a rule, active = well fitted inhibition curve with a large enough effect; inconclusive = small, poorly fitted or top-dose-only effect; inactive = no such curve, though single readings can be large or run the other way. The entries come from a sample that favours actives as a whole.

What follows are molecules tested against Glucagon-like peptide 1 receptor (Homo sapiens) (UniProt P43220) (assay: qHTS of GLP-1 Receptor Inverse Agonists (Inhibition Mode)). Details: HEK293 GLP-1R CRE-luciferase, luminescence, 24 h, GLP-1R form is constitutively active; series mostly up to 38.3 µM; activity change, negative = inhibition: at the top concentration.
Chain of Glucagon-like peptide 1 receptor (Homo sapiens) (P43220 whole entry, looked up): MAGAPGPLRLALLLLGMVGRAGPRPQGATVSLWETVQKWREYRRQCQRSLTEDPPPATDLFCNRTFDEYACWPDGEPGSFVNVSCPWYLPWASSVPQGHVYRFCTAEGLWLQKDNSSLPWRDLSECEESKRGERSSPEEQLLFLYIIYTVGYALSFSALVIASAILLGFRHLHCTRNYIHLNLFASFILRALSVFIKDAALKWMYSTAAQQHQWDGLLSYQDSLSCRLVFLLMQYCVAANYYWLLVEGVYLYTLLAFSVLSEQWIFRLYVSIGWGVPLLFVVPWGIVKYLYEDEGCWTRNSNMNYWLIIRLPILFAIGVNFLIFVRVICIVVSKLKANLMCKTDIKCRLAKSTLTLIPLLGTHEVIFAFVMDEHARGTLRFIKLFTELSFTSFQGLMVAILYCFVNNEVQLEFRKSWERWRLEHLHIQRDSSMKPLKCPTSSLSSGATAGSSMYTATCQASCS
How it was run: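 HEK293 cells stably co-expressing constitutively active GLP-1R and a cAMP-responsive luciferase reporter were seeded in DMEM with 10% Nu serum, given compounds after 12 h, and incubated 24 h at 37 deg C. Luminescence was then read.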
% is set by controls: 0 for no effect and ±100 for the full control effect; potency is the fitted concentration of half-maximal effect.
Note: nearly all actives have a fitted effect of over 55% in size.

Potency, active:
COc1ccc(-c2ccc(CN3C(CC(C)C)C(=O)N(Cc4cn(CC5CCCCC5)nn4)CCS3(=O)=O)cc2)cc1 (stereo not given) 10 µM
Cc1ccc(OCC(=O)Nc2ccc(N3CCN(C(=O)c4ccco4)CC3)cc2)c(C)c1 7.94 µM
Cc1c(Br)cc(C(=O)N2CCCCCC2)c(C)c1C 10 µM
CCOc1ccc(N(Cc2ccccc2)C(=O)c2nc(SCC)ncc2Cl)cc1 5.62 µM
C/C(=N/NC(=S)Nc1ccccc1)c1ccc2c(c1)OCO2 3.16 µM
COc1ccc(C(=O)Nc2onc3c2CCCC3)cc1 11.2 µM
CCCCCOc1ccc(CSC2=NCCN2)cc1[N+](=O)[O-] 3.98 µM
COC(=O)CN(c1nc(C)c(Cl)c(OC)n1)S(=O)(=O)c1ccc(C)cc1 10 µM
CCN(CC)C(=O)C1=C(C)N(Cc2ccc(C(C)(C)C)cc2)C(=O)C(CC(=O)NCc2cccc3ccccc23)C1 (stereo not given) 11.2 µM
COc1cc(NC(=O)c2cc(C3CC3)nc3c2c(C)nn3-c2ccccc2)cc(OC)c1 10 µM
O=S(=O)(O)c1nc2ccccc2n1Cc1ccc(Cl)cc1Cl 10 µM
CN(c1ccccc1)S(=O)(=O)c1cccc(NC(=O)Cc2c(F)cccc2Cl)c1 7.94 µM
CCCOc1ccc(NC(=O)CC2C(=O)N(C)C(=S)N2Cc2ccc3c(c2)OCO3)cc1 (stereo not given) 10 µM
COc1nc(NC2CCCCC2)nc(N2CCCCCC2)n1 5.01 µM
Cc1ccc2cccc(NC(=O)c3cccc4ccccc34)c2n1 11.2 µM
Cc1cccc(NS(=O)(=O)c2ccc(-c3cnc(C4CC4)o3)cc2)c1 0.891 µM
COc1cccc(NC(=O)CN(C)C(=O)/C=C/c2cn(-c3ccccc3)nc2-c2cccs2)c1 7.94 µM
CCC1=Nc2cc(C(=O)NCCCN3CCOCC3)ccc2Sc2ccc(Br)cc21 11.2 µM
Cc1ccc(NC(=S)N(CCCN2CCCC2)Cc2cccn2Cc2ccc(Cl)cc2)cc1 2.24 µM
CCOc1ccc(NS(=O)(=O)c2ccc(C(=O)NCC(c3ccccc3OC)N3CCCC3)cc2)cc1 (stereo not given) 11.2 µM

Activity change, negative = inhibition, inactive:
COc1cc2nnn(-c3ccncc3)c2cc1OC 25.3%
COC(=O)c1ccc2nc(-c3ccc(Cl)cc3)c(Cc3cccc(F)c3)n2c1 3%
CC1C(=O)N(Cc2cn(CC3CCCCC3)nn2)CCS(=O)(=O)N1Cc1ccc(-c2cccc(N(C)C)c2)cc1 (stereo not given) -14%
CCc1ccc(Nc2ncc3c(n2)CC(c2ccco2)CC3=O)cc1 (stereo not given) 16%
Cc1c(NC(=O)CSc2nnnn2-c2ccc(C(=O)O)cc2)c(=O)n(-c2ccccc2)n1C 39%
C[C@H]1CN([C@@H](C)CO)C(=O)CCCn2nncc2CO[C@@H]1CN(C)S(=O)(=O)c1cccc(C#N)c1 -6.94%
CCOC(=O)N(C)c1c(CC)nc2c(OCc3ccccc3C(=O)OC)cccn12 13.9%
COCCOCCn1cnc2ccccc21 6.82%
CC(=O)NCC(=O)N1CCCC(C(=O)c2ccc3c4c(cccc24)CC3)C1 (stereo not given) 8.71%
CCOc1cc(/C=N/NC(=O)c2c(C)nc3ccc(Cl)cn23)ccc1O 1.83%
Cn1c(=O)c2cc(NC(=O)NCCc3cccs3)ccc2n1Cc1cccc(C(F)(F)F)c1 -22.3%
O=C(Nc1ccc(F)cc1)C(CCc1ccccc1)N1CCN(CC(=O)N2CCCC2)CC1 (stereo not given) 15.1%
Cc1cc(NC(=O)c2ccc(F)cc2)ccc1NC(=O)c1ccco1 -2.68%
CC(C)CN1C(=O)CN(S(C)(=O)=O)CC1(C)C(=O)NCc1ccccc1 (stereo not given) 18.3%
Cc1cccc(C)c1-n1nnnc1C1(C)CCC(=O)N1CCOc1ccccc1 (stereo not given) 6.38%
CC(C)(C)S(=O)N1Cc2cc(C(=O)NCCCN3CCOCC3)nc(-c3cccc(-c4cc5ccccc5o4)c3)c2[C@H]1CCO (stereo not given in full) 4.49%
COc1ccc(C(=O)OCC(=O)Nc2cc(C)on2)cc1F 4.43%
O=[N+]([O-])c1ccc(C(S(=O)(=O)Cc2ccccc2)S(=O)(=O)Cc2ccccc2)cc1 -17.5%
CCN1CC(CN(C)Cc2nc(-c3ccc(Cl)cc3)no2)CC1=O (stereo not given) -4.38%
COCCNC(=O)c1cc2c(Br)ccc(Br)c2nc1N 3.82%
COc1ccc(Cl)cc1NC(=O)CN(C)C(=O)c1cn(-c2ccccc2)nc1-c1cccs1 5.33%
CC1CCN(Cc2nc(-c3ccc(Cl)cc3)no2)CC1 -29.5%
CCc1nc2ccc(C(=O)NC3CCN(Cc4ccccc4)CC3)cn2c1N(C)CCN1CCOCC1 7.53%
COc1ccc(S(=O)(=O)NC(C)C)cc1C(=O)NC1CCCCC1 5.65%
Nc1cc(C(=O)N2CCN(c3ccccc3Cl)CC2)ccc1N1CC2CC(C1)c1cccc(=O)n1C2 (stereo not given) 1.93%
O=S(=O)(c1ccc2nc(N3CCN(c4cccc(Cl)c4)CC3)ccc2c1)N1CCCCC1 3.79%
C[C@H]1Cn2cnc(C(=O)N[C@@H](Cc3c[nH]c4ccccc34)C(=O)OC(C)(C)C)c2C(=O)N1 6.39%
CCc1ccccc1NC(=O)c1cnn(-c2ccc(F)cc2)c1C1CCNCC1 -22.5%
N#C/C(=C\c1ccc(-c2cccc([N+](=O)[O-])c2)o1)C(=O)NCCN1CCOCC1 31.2% [at 7.66 µM]
COc1cccc(-c2nc3nc(C)cc(C)n3c2NC2CCCCC2)c1 -11%
O=C1c2ccccc2C(=O)c2c1cccc2N1CCN(CCO)CC1 0%
CCc1cccc(C)c1NS(=O)(=O)c1ccc(-c2cc(C)no2)s1 -48%
CCc1nnc(NC(=O)c2ccco2)s1 16.5%
Cn1cnc(S(=O)(=O)N2C[C@@H](O)COC[C@@H]3O[C@H](CC(=O)NC4CCC4)CC[C@H]32)c1 5.42%
CC1CN(C(=O)c2cccc(NS(=O)(=O)c3ccc(Br)cc3)c2)CC(C)O1 (stereo not given) -2.73%
NC(=O)Cn1cc(/C=N\NS(=O)(=O)c2ccccc2)c2ccccc21 -27.9%
O=C(c1cc(C2CCCCN2S(=O)(=O)c2ccccc2)on1)N1CCOCC1 (stereo not given) 24.4%
CCN(CC)C(=O)C1=C(C)N(Cc2ccc(F)cc2)C(=O)C(CC(=O)NC2CCCC2)C1 (stereo not given) 1.9%
CCn1c(SCC(=O)N2CCCC2=O)nc2ccccc21 -4.71%
CCOC1=C2[C@H]([C@H]3C(=O)N(c4ccccc4)C(=O)[C@H]3C1)[C@@H](c1ccccc1)N(S(=O)(=O)c1ccc(C)cc1)[C@H]2c1ccccc1 10.2%
Cc1ccc(-n2ncc3c2CCCC3NC(=O)c2cnccn2)cc1C (stereo not given) 8.53%
CO[C@@H]1CN(C)C(=O)c2cc(NC(=O)Nc3cc(F)ccc3F)ccc2OC[C@H](C)N(C(=O)c2ccccn2)C[C@@H]1C 12.7%
CCN([C@H](CO)C(C)C)S(=O)(=O)c1ccccc1Br -6.5%
Cc1cccc(S(=O)(=O)N(C)C[C@H]2OCc3cnnn3CCCC(=O)N([C@@H](C)CO)C[C@H]2C)c1 9.44%
CSc1ncnc2c1ncn2CCCNCC1CCCCC1 8.69%
CN1CCN(C(=O)c2ccc(NC(=O)c3ccc(Br)o3)cc2)CC1 22.9%
CC1CCc2noc(NC(=O)c3ccc([N+](=O)[O-])cc3)c2C1 (stereo not given) -25.2%
COc1ccc(CN2CCn3ncc(C(=O)Nc4ccc(Cl)cc4Cl)c3C2=O)cc1 -16.2%
O=C(CSc1nnc2ccccn12)c1ccccc1 11.5%
COCCCNC(=O)c1cccc2c(-c3ccc(O)c(OC)c3)coc12 -6.91%
CCc1ccc(N(CC(=O)NCc2cccnc2)S(=O)(=O)c2ccccc2)cc1 -16.9%
O=CNc1cc(-c2ccc(C(=O)N3CCOCC3)cc2)cn2c(-c3ccc(F)cc3)cnc12 -5.23%
CCCCNC(=O)OC1CC2CC1[C@H]1CCCCN1C2=O (stereo not given in full) -16.9%
COc1ccc(Sc2ccc(NC(=O)c3cccc(Cl)c3)cc2C#N)cc1 -0.552%
NS(=O)(=O)c1ccc(CNC(=O)c2cccc(S(=O)(=O)N3CCc4ccccc43)c2)cc1 -4.07%
O=C(O)c1ccccc1C(=O)Nc1nc(-c2ccccc2)cs1 14.7%
COCCNC(=S)N/N=C/c1c(C)[nH]c2ccccc12 -22.1%
CCC(C(=O)NC(C)(C)C)n1c(-c2ccccc2)nc2ccccc21 (stereo not given) -19%
CN(C)C(CNC(=O)c1cccc(S(=O)(=O)N2CCc3ccccc3C2)c1)c1ccccc1 (stereo not given) -24.4%
CCN1CCN(CCCCOc2ccccc2F)CC1 0.199%
CCCCNC(=O)C[C@@H]1C[C@@]2(C(=O)OCC)CCC=C2N(Cc2ccco2)C1=O 4.25%
COc1ccc(C(C(=O)Nc2c(C)cccc2C)N2CCN(c3ccc(C)cc3)CC2)cc1 (stereo not given) 3.35%
CCOC(=O)N1CCN(C(=O)c2ccc(S(=O)(=O)Nc3cccc(C(F)(F)F)c3)cc2)CC1 -8.41%
Cc1ccccc1S(=O)(=O)NC(=O)C1(C)CCN1C(=O)C1(c2ccccc2)CCCC1 (stereo not given) -25.9%
CCN1C(=O)[C@@H]2[C@@H](c3ccc(-c4ccc(OC)cc4)c(OC)c3)N3CCC[C@@]3(C(=O)OC)[C@@H]2C1=O 2.32%
Cc1nc(C(F)(F)F)ccc1C(=O)N1CCC1(C)C(=O)NS(=O)(=O)c1ccccc1 (stereo not given) 12.5%
Cc1nnc(NCCO)c2ccccc12 20.4%
Cc1cc(Cl)ccc1OCC(=O)N(Cc1ccc(N(C)C)cc1)C1CCS(=O)(=O)C1 (stereo not given) -15.3%
CC(=O)Nc1cccc(/C(C)=N/NC(=O)c2c(-c3ccccc3Cl)noc2C)c1 4.71%
CCOc1ccc(S(=O)(=O)Nc2ccc(C(=O)NCCCN3CCCC3=O)cc2)cc1 8.39%
